Experimental data from PubChem BioAssay AID602258 (National Center for Advancing Translational Sciences (NCATS), 2012).
Results filed as inconclusive are left out. A call without a number means that no potency is given here. Calls of active or inactive are those of the source. The call rests on the fitted dose curve; in most records, active means well fitted activation curve with a large enough effect; inconclusive means small, poorly fitted or top-dose-only effect; inactive means no such curve, though single readings can be large or run the other way.

Target: Relaxin receptor 2 (Homo sapiens) (UniProt Q8WXD0)
Assay: qHTS Assay for Agonists of the Relaxin Receptor RXFP1: RXFP2 SAR
Conditions: HEK293 RXFP2 cAMP TR-FRET agonist, 30 min; series mostly up to 78.1 µM
Excerpt: The relaxin hormone is involved in the variety of biological functions in normal tissues and diseases. The role of relaxin is well-established in female reproduction and parturition, mammary gland and endometrial development, maintenance of myometrial quiescence during pregnancy. Relaxin signaling through its G protein-coupled receptor (GPCR) RXFP1 results in ECM remodeling through regulation of collagen deposition, cell invasiveness, proliferation and overall tissue homeostasis. […] Recombinant human relaxin (rhRlx) is currently being tested in clinical trials as a protective agent in congestive heart failure, in treating severe preeclampsia, and as an anti-fibrotic agent in systemic sclerosis. Upon relaxin binding RXFP1 activation leads to the activation of adenylate cyclase (AC) via Gs. cAMP will activate PKA, which phosphorylates many signaling proteins. Thus, detection of cAMP increase is an easy and reliable indication of relaxin receptor activation. To screen for agonists of the relaxin receptor, a HEK293T cell line stably transfected with RXFP1 was used. RXFP1 activation was assayed by changes in cAMP levels as detected with a time-resolved fluorescence energy transfer (TR-FRET) cAMP detection kit. This assay measures activation of a cell expressing RXFP2, another GPCR targeted by relaxin, to determine the selectivity of compounds for RXFP1. NIH Chemical Genomics Center [NCGC] NIH Molecular Libraries Probe Production Centers Network [MLPCN] MLPCN Grant: R03 MH085705-01A1 Assay Submitter (PI): Alexander Agoulnik
This is a cell-based assay for cAMP second messenger response to screen for agonists of the RXFP2 receptor. The assay was conducted in the presence of a PDE4 inhibitor (Ro 20174). The cells were lysed and the cAMP levels were measured with a TR-FRET cAMP kit. Presence of cAMP in the cell lysate disrupts binding between the cryptate-labeled anti-cAMP and d2-labeled cAMP pair, leading to a decrease in the TR-FRET signal. Data were normalized to the controls for basal activity (buffer only) and 100% activity (29 nM porcine relaxin). The EC50 values were determined from concentration-response data modeled with the standard Hill equation 1536-well assay protocol for the HEK293 RXFP2 cAMP assay: (1) Add 3 ul HEK293 RXFP2 cell culture. 2000 cells/well in DMEM/F12, 10% FBS, 1x Pen/Strep (dispensed offline with MultiDrop Combi). (2) Incubate 16-24 hr at 37C, 5% CO2. (3) Add 1 ul 400uM Ro20174 in DPBS, 0.05% BSA, 0.005% Tween 20. (3) Add 23 nl compounds in DMSO solution. Final concentration was 0.5 - 58 uM. (4) Incubate 30 min at 37C, 5% CO2. (5) Add 1 ul cAMP-d2 in lysis buffer (HTRF cAMP HiRange kit, CisBio). (6) Add 1 ul anti-cAMP antibody-cryptate in lysis buffer (HTRF cAMP HiRange kit, CisBio). (7) Incubate 30 min at room temperature. (6) Detect the assay plate in a ViewLux plate reader (PerkinElmer) with Ex=320 nm, Em1=615 nm and Em2=665 nm. Keywords: relaxin, RXFP1, RXFP2, G-protein coupled receptor, cAMP, agonist, high throughput screening, MLSMR, MLSCN, NIH Roadmap, qHTS and NCGC

Sequence of Relaxin receptor 2 (Homo sapiens) (Q8WXD0 whole entry, looked up): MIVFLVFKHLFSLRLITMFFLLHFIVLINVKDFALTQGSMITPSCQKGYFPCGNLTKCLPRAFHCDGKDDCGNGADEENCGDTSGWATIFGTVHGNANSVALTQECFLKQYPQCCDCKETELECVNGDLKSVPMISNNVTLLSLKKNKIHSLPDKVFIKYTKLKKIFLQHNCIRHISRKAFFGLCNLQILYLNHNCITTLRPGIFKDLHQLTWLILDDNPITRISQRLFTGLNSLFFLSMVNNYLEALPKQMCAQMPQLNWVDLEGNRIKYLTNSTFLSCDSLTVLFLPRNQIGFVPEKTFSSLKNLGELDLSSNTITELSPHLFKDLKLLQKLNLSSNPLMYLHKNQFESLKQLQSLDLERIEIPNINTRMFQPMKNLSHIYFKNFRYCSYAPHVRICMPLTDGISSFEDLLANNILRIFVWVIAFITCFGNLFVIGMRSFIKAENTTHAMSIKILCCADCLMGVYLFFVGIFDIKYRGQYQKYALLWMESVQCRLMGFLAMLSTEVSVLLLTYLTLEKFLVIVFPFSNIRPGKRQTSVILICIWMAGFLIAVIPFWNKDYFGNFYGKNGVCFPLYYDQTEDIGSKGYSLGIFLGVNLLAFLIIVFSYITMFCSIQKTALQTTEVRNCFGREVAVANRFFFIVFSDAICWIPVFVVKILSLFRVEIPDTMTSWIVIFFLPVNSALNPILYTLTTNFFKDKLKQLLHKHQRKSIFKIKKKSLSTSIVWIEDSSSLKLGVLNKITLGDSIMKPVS

Structure (SMILES) | Potency
O=C(Nc1ccccc1C(=O)Nc1cccc(C(F)(F)F)c1)c1cccnc1 | inactive
CN(C)CCOc1ccccc1C(=O)Nc1ccccc1C(=O)Nc1cccc(C(F)(F)F)c1 | inactive
COCCOc1ccccc1C(=O)Nc1cccc(C(F)(F)F)c1 | inactive
Cc1cccc(NC(=O)c2ccccc2NC(=O)C2CCCCC2)c1 | inactive
COCCOc1ccccc1C(=O)Nc1ccccc1C(=O)Nc1cccc(C(F)(F)F)c1 | 5.29 µM (active)
O=C(Nc1cccc(C(F)(F)F)c1)c1ccccc1NC(=O)C1CCCC1 | inactive
CCCOc1ccccc1C(=O)Nc1ccccc1C(=O)Nc1cccc(S(=O)(=O)C(F)(F)F)c1 | inactive
CCOc1ccccc1C(=O)Nc1ncccc1C(=O)Nc1cccc(S(=O)(=O)C(F)(F)F)c1 | inactive
O=C(Nc1cccc(Cl)c1)c1ccccc1NC(=O)C1CCCCC1 | inactive
CCCCOc1ccccc1C(=O)Nc1ccccc1C(=O)Nc1cccc(S(=O)(=O)C(F)(F)F)c1 | inactive
CCOc1ccccc1C(=O)NCCC(=O)Nc1cccc(S(=O)(=O)C(F)(F)F)c1 | inactive
COc1ccccc1C(=O)N(C)c1ccccc1C(=O)N(C)c1cccc(C(F)(F)F)c1 | inactive
COCCNc1ccccc1C(=O)Nc1cccc(C(F)(F)F)c1 | inactive
COc1ccccc1C(=O)Nc1ccccc1C(=O)Nc1cccc(C(F)(F)F)c1 | 5.93 µM (active)
COc1ccccc1C(=O)Nc1ccc(C(=O)Nc2cccc(C(F)(F)F)c2)cc1 | inactive
CCC(CC)C(=O)Nc1ccccc1C(=O)Nc1cccc(C(F)(F)F)c1 | inactive
CCOc1ccccc1C(=O)Nc1ccccc1C(=O)Nc1cccc(C(F)(F)F)c1 | 9.4 µM (active)
CC(C)(C)c1cccc(NC(=O)c2ccccc2NC(=O)C2CCCCC2)c1 | inactive
CCOc1ccccc1C(=O)Nc1ccccc1C(=O)Nc1cccc(S(=O)(=O)C(F)(F)F)c1 | 7.47 µM (active)
COc1ccccc1-c1ccccc1C(=O)Nc1cccc(C(F)(F)F)c1 | inactive

Structure (SMILES) | Potency
O=C(NCc1ccco1)c1ccccc1NC(=O)c1ccccc1NC(=O)C1CCCCC1 | inactive
O=C(Nc1cccc(-c2cccc(C(F)(F)F)c2)c1)c1ccccc1NC(=O)C1CCCCC1 | inactive
O=C(Nc1ccc(C(F)(F)F)cc1)c1ccccc1NC(=O)C1CCCCC1 | inactive
CCOc1ccccc1-c1nc2c(C(=O)Nc3cccc(S(=O)(=O)C(F)(F)F)c3)cccc2[nH]1 | inactive
COc1ccccc1C(=O)Nc1ccccc1C(=O)Nc1cccc(S(=O)(=O)C(F)(F)F)c1 | inactive
COc1ccccc1C(=O)Nc1ccccc1C(=O)N(C)c1cccc(C(F)(F)F)c1 | inactive
CCCCC(=O)Nc1ccccc1C(=O)Nc1cccc(C(F)(F)F)c1 | inactive
O=C(NCc1cccc(C(F)(F)F)c1)c1ccccc1NC(=O)C1CCCCC1 | inactive
COc1cccc(NC(=O)c2ccccc2NC(=O)C2CCCCC2)c1 | inactive
O=C(Nc1cccc(C(F)(F)F)c1)c1ccccc1NC(=O)C1CCC1 | inactive
COc1ccccc1C(=O)N(C)c1ccccc1C(=O)Nc1cccc(C(F)(F)F)c1 | inactive
CCOc1ccccc1S(=O)(=O)Nc1ccccc1C(=O)Nc1cccc(S(=O)(=O)C(F)(F)F)c1 | inactive
O=C(Nc1cccc(S(=O)(=O)C(F)(F)F)c1)c1ccccc1NC(=O)C1CCCCC1 | inactive
O=C(Nc1cccc(S(=O)(=O)C(F)(F)F)c1)c1ccccc1NC(=O)c1ccccc1OCC(F)(F)F | inactive
O=C(Cc1ccccc1)Nc1ccccc1C(=O)Nc1cccc(C(F)(F)F)c1 | inactive
Cc1ccccc1C(=O)Nc1ccccc1C(=O)Nc1cccc(C(F)(F)F)c1 | inactive
O=C(Nc1ccccc1C(=O)Nc1cccc(C(F)(F)F)c1)c1ccccc1Cl | inactive
O=C(Nc1cccc(Br)c1)c1ccccc1NC(=O)C1CCCCC1 | inactive
COc1ccc(C(=O)Nc2ccccc2C(=O)Nc2cccc(C(F)(F)F)c2)cc1 | inactive
COc1cccc(C(=O)Nc2ccccc2C(=O)Nc2cccc(C(F)(F)F)c2)c1 | inactive
